Measured values taken from PubChem BioAssay AID1347077 (National Center for Advancing Translational Sciences (NCATS), 2019).
Hit rate of the full screen: of about 44,000 compounds, fewer than 10 were called active. Calls come from the whole dose curve; as a rule, active = well fitted activation curve with a large enough effect; inconclusive = small, poorly fitted or top-dose-only effect, or another doubt; inactive = no such curve, though single readings can be large or run the other way. Not all results are given here.

target: Beta-2 adrenergic receptor (Homo sapiens) (UniProt P07550); test: qHTS assay of beta-arrestin-biased ligands of beta2-adrenergic receptor: NCGC Sytravon Library Screen; conditions: HTLA Tango cells, beta-arrestin recruitment, luciferase luminescence, 18 h; series mostly up to 46.1 µM; activation: at the top concentration;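 note: 0% = DMSO and full agonism = EC100 isoproterenol or metaproterenol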
Excerpt: The concept of biased agonism is an emerging concept of molecular pharmacology which proposes that seven transmembrane receptors (7TMRs) or G protein-coupled receptors (GPCRs), exist in multiple signaling conformations and complexes and that ligands (either agonists or antagonists) can induce signaling biased responses for distinct signal transduction cascades. […] Furthermore, accumulating evidence over the last decade has drawn attention to a novel function of beta-arrestins as signal transducers that scaffold various signaling molecules upon activation of 7TMRs. […] This beta-arrestin-biased signaling presumably leads to distinct physiological outcomes from those by G protein activation. Additionally, the active receptor conformations which prefer on this beta-arrestin signaling are likely different from those activating G protein signaling. […] The goal of this screening project will be to discover and optimize novel beta-arrestin-biased ligands for beta2-AR signaling. A luminescent cell-based assay for beta2-AR-mediated agonism, known as the Tango assay, has been validated in which ligand binding of a recombinant beta2-AR and subsequent recruitment of a recombinant beta-arrestin lead to the release of the transcriptional activator tTA, which upregulates transcription of a tTA-responsive luciferase gene. […] Compounds from the NCGC Sytravon Library collection were screened as a concentration-titration series that ranged from 46 microM to 0.6 nM. NIH Molecular Libraries Probe Production Network [MLPCN] NIH Chemical Genomics Center [NCGC] MLPCN Grant: Fast-track/HHSN271700800025C PI: Bryan Roth and Bob Lefkowitz
Tango cells were dispensed into white, solid, tissue-culture-treated 1536-well plates at 1500 cells/well in DMEM, containing 1% fetal bovine serum (FBS). Then, 23 nL of compounds or DMSO were delivered to each well using a pin tool. Plates were incubated at 37 degrees C, 5% CO2 for 18 hr. Then 2.5 uL luminescent substrate mix (in-house prepared: 150 mM Tris-Cl, pH 7.6, 3 mM MgCl2, 1% Triton X-100, 5 mM DTT, 0.5 mM CoA, 0.15 mM ATP, 0.44 mM D-luciferin, final concentrations) was added to each well. Plates were then incubated for 15 minutes at room temperature, and subsequently measured on a ViewLux plate reader for luminescent signal using a clear filter with a 10 second exposure and 2x binning. The %Activity was determined from the corrected luminescence values. […] Concentration-response curves were fitted to the signals arising from the resulting luminescence. The concentration-effect curves were then classified based on curve quality (r2), response magnitude and degree of measured activity, and compounds were subsequently categorized based on their curve class.

Sequence of Beta-2 adrenergic receptor (Homo sapiens) (P07550 whole entry, looked up): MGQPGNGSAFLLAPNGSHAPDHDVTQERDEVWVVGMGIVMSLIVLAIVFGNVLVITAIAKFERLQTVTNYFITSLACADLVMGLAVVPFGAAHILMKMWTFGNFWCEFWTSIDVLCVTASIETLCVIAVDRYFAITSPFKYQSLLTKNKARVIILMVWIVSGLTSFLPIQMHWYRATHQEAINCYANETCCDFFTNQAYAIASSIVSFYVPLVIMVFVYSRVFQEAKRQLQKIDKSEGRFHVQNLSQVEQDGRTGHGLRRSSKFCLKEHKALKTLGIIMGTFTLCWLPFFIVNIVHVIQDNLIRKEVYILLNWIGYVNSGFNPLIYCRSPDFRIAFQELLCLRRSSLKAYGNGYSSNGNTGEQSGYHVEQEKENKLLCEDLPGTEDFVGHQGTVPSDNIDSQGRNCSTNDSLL

activation, inactive:
CCOc1ccc(CNC(=O)c2cc(=O)[nH]c3ccc(S(=O)(=O)N4CCCCC4)cc23)cc1 -0.314%, O=C(CC(NCc1cccnc1)C(=O)O)Nc1ccc(O)cc1 (stereo not given) 0.126%, CCc1nc2onc(C)c2c(=O)n1CC(=O)O -1.3%, CCCCc1nn2c(=O)cc(COC(=O)c3cccc(NC(=O)COc4ccccc4)c3)nc2s1 0.38%, COc1ccccc1C(=O)OCc1cc(=O)n2nc(-c3cccs3)sc2n1 -0.913%, CCOc1ccccc1CNC(=O)Nc1cn(CC(C)C)c(=O)c2ccccc12 0.473%, CC(=O)Nc1cc(C(=O)NCc2ccc(F)cc2Cl)ccc1Sc1ccc(Cl)cc1 0.0643%, O=S(=O)(c1ccc(Cl)cc1)c1nnn2c1nc(NC1CCCC1)c1sccc12 3.34%, CC(C)(C)c1ccc(C(=O)NCC(c2ccco2)S(=O)(=O)c2ccc(F)cc2)cc1 (stereo not given) -0.628%, COc1ccc(CCNc2nc(-c3ccc(Cl)cc3)cc(C(F)(F)F)n2)cc1OC 0.359%, CCOc1ccc(Nc2ncnc3scc(-c4ccc(OC)cc4)c23)cc1 0.966%, Cc1cccc(NC(=O)CSc2nnc(CNC(=O)c3cccc(C)c3)n2-c2ccccc2)c1 0.652%, Cc1c(C(=O)NCc2ccccc2Br)oc2ccc3c(c12)C(=O)CC(C)(C)O3 0.769%, O=c1c(NCc2cccs2)nccn1-c1ccccc1 -0.476%, COc1ccccc1Nc1c2c(nc3ccc(NC(=O)/C=C/c4cc(OC)c(OC)c(OC)c4)cc13)CCCC2 -0.0014%, CC(=O)N1CCc2cc(Br)cc(S(=O)(=O)CCC(=O)NCCc3ccc(Cl)cc3)c21 -1.89%, Cc1ccccc1CNC(=O)C1CCCN(S(=O)(=O)N(C)c2ccc(F)cc2)C1 (stereo not given) -0.584%, CCOc1cccc(CNC(=O)c2ccc(N3CCCC3)c(NC(=O)Nc3ccccc3CC)c2)c1 0.0293%, Cc1ccc(CN2CCC(CNC(=O)c3cnn(-c4ccccc4Cl)c3C3CCN(C(=O)OC(C)(C)C)CC3)CC2)cc1 -0.282%, COc1cc(OC)c(NC(=O)Cc2ccc(-n3c(C)nc4cccnc43)cc2)cc1Cl 0.0247%, COc1ccc2c(c1)c(N1CCCC1=O)c(C(=O)Nc1ccc(OC)c(Cl)c1)n2C 1.84%, O=C(CC1N=C2c3ccccc3N=C(SCc3ccc(F)cc3)N2C1=O)NCc1cccs1 (stereo not given) 10.6%, CCOc1ccc(C(=O)c2cn(Cc3ccc(F)cc3)c3ccc(F)cc3c2=O)cc1 -0.931%, COc1ccccc1CNC(=O)CCn1c(=O)c2ccccc2n(CC(=O)Nc2ccc(Br)cc2F)c1=O -1.31%, CCOc1ccc(N(CC)S(=O)(=O)N2CCCC(C(=O)NCc3ccc(Cl)cc3)C2)cc1 (stereo not given) 2.98%, COC(=O)c1cc(S(=O)(=O)N2CCN(c3cc(Cl)ccc3C)CC2)c[nH]1 0.398%, Cc1ccc(Cl)cc1NC(=O)CSc1nc2ccccc2nc1Cc1ccccc1 -0.671%, COC(=O)c1ccc2c(c1)N(CC(=O)Nc1ccc(C)c(C)c1)C(=O)c1ccccc1S2 0.0004%, CCc1ccccc1NC(=O)CSc1nnc(-c2ccccc2)c(-c2ccccc2)n1 0.425%, COc1ccc(-c2c(C)c3ccc(O)c(CN4CCN(C)CC4)c3oc2=O)cc1OC 0.151%, CCOC(=O)c1ccc2c(c1)N(Cc1cccc(OC)c1)C(=O)c1ccccc1S2(=O)=O -1.14%, CCN(Cc1ccccc1)Cc1c(O)ccc2c(=O)c(-c3ccc(Cl)cc3Cl)coc12 0.878%, COC(=O)c1ccc(Cn2c(SCC(=O)N(C)c3ccccc3)nc3ccccc32)cc1 0.519%, Cc1ccc(CNC(=O)CCNS(=O)(=O)c2ccc3c(c2)oc(=O)n3C)cc1 0.362%, CSc1ccc(CCNC(=O)c2cc(C)nc3c2c(C)nn3-c2cccc(F)c2)cc1 1.93%, COc1cc(NC(=O)c2cc3ccc4cccnc4c3[nH]2)cc(OC)c1OC 1.03%, CCCCCn1c(=O)[nH]c2cc(C(=O)Nc3ccc(F)cc3)ccc2c1=O 0.0091%, Cc1ccc(NC(=O)Nc2sc3nc4n(c(=O)c3c2C)CCC(C)CC4)c(Cl)c1 (stereo not given) 0.293%, Cc1ccc(-n2ncc(C(=O)N(C)Cc3ccccc3)c2-n2cccc2)cc1 -1.39%, COc1ccccc1NC(=O)C1=C(C)Nc2ncnn2C1c1sccc1C (stereo not given) -0.49%, Cc1ccc(CNC(=O)CCC(=O)N2CC(C)Sc3ccccc32)cc1 (stereo not given) -0.354%, COc1ccccc1N1CCN(CCCNC(=O)c2cnn(-c3ccccc3Cl)c2C2CCN(C(=O)OC(C)(C)C)CC2)CC1 0.105%, Cc1ccc(Cl)cc1NC(=O)C(C)n1nnc2sc(-c3ccccc3)cc2c1=O (stereo not given) -0.567%, Cc1ccc(Cl)cc1NC(=O)Cc1ccc(-n2c(C)nc3cccnc32)cc1 1.55%, Cc1cc2c(cc3c(SCc4nc(-c5ccccc5)oc4C)nnc(C)n32)o1 -0.472%, Cc1ccc(-c2nn3c(=O)cc(CN4CCN(C(=O)Nc5cccc(C(F)(F)F)c5)CC4)nc3s2)cc1 -0.373%, Cc1ccccc1NC(=O)Cn1c(=O)n(CCc2ccccc2)c(=O)c2ccccc21 -2.33%, CCCn1c2ccccc2c2cnn(CC(=O)N(CC)c3cc(C)ccc3C)c(=O)c21 0.931%, O=C(COc1ccc(Cl)cc1)Nc1ccccc1OCc1cc(=O)n2ccccc2n1 -0.53%, CCc1ccccc1NC(=O)CCOc1ccccc1 -1.06%, CCC(C(=O)Nc1cc(OC)ccc1OC)n1c(=O)c(C(F)(F)F)nc2ccccc21 (stereo not given) 0.639%, Cc1ccc(CN2COc3cc(C)c4c(oc(=O)c5ccccc54)c3C2)cc1 0.158%, COc1ccc(OC)c(-c2csc(-c3c(N)c(C(=O)c4ccccc4)n4ccccc34)n2)c1 -3.81%, COc1ccc(CNC(=O)c2ccc3c(c2)nc2n3CCOC2)c(OC)c1 1.39%, CCOC(=O)c1scc(-c2ccc(C)cc2)c1S(=O)(=O)Nc1cc(C)ccc1C -0.489%, CCN(CCCNC(=O)c1ccc(Sc2ccc(C)cc2)c(NC(C)=O)c1)c1cccc(C)c1 0.426%, CCOc1cccc(NC(=O)c2ccc(F)c(S(=O)(=O)N(CC)c3cccc(C)c3)c2)c1 0.916%, COc1ccc(C(=O)c2oc3ccccc3c2NC(=O)COc2cccc(C)c2)cc1 -1.04%, Cc1ccccc1OCc1ccc(-c2nc(C#N)c(N3CCCCC3)o2)o1 -3.83%, CCCCc1nn2c(=O)cc(COC(=O)c3ccc(NC(=O)c4ccccc4C)cc3)nc2s1 0.536%
